Reference: PubChem BioAssay (NCI)
Compounds without any hit were thinned out: in the full panel of roughly 83,000, 20% have a hit.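 Interpretation: 100, growth as untreated; towards 0, rising growth inhibition; 0, no net growth; 0 to -100, cell death. Compounds scoring below 10 were considered active.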 Active and inactive are the calls of the source.

Assays:
Assay in all cases: NCI-60 one-dose screen, 48 h (100 = growth as untreated, 0 = no growth, -100 = all killed)
Conditions in all cases: 10 µM unless noted
[1] = system: NCI-H23 lung
[2] = system: NCI-H226 lung
[3] = system: NCI-H322M lung
[4] = system: HOP-62 NSCLC
[5] = system: NCI-H460 lung
[6] = system: HOP-92 NSCLC
[7] = system: NCI-H522 lung
[8] = system: A549/ATCC NSCLC
[9] = system: 786-0 renal
[10] = system: COLO 205 colon

Measured: growth

O=C(c1c[nH]c2ccccc12)c1n[nH]c(=S)n1-c1cccc(Br)c1
inactive: [1] 87.2% | [2] 83.1% | [3] 77.7% | [4] 81.7% | [5] 75% | [6] 84.2% | [7] 80% | [8] 86.5% | [9] 103% | [10] 99%

O=C(/C=C/c1ccc(Cl)cc1)c1cccc(OCCCOc2cccc(C(=O)/C=C/c3ccc(Cl)cc3)c2)c1
inactive: [1] 102% | [2] 104% | [3] 103% | [4] 107% | [5] 102% | [6] 120% | [7] 96.2% | [8] 92.7% | [9] 102% | [10] 113%

CC/C=C\C[C@H](O)C/C=C1/C(=O)C=C[C@@H]1C/C=C\CCCC(=O)O
active: [7] -10.7%
inactive: [1] 79.9% | [2] 83.1% | [3] 85.6% | [4] 96.9% | [5] 64.8% | [6] 75.2% | [8] 75.9% | [9] 68.5% | [10] 65.4%

Cc1nc2ccccc2c(/C=C/c2ccccc2)c1C(=O)/C=C/c1ccccc1
active: [4] 6.52% | [5] -20.8%
inactive: [1] 28.7% | [2] 65.1% | [3] 43.8% | [6] 79.6% | [7] 15.9% | [8] 23.2% | [9] 31.5% | [10] 15.7%

CCCCNC(=O)Oc1ccc(/C(=C(/C)Cc2ccc(OC)cc2)c2ccc(OCCN3CCCCC3)cc2)cc1
inactive: [1] 81.6% | [2] 90.5% | [3] 92% | [4] 84.1% | [5] 33.6% | [6] 63.4% | [7] 81.2% | [8] 61% | [9] 66.7% | [10] 34.9%

Cc1ccccc1Nc1cc(O)c2c(=O)cc(-c3ccccc3)oc2c1
active: [5] 8.06%
inactive: [1] 45.5% | [2] 57.8% | [3] 70.5% | [4] 49.4% | [6] 86.7% | [7] 36% | [8] 35.2% | [9] 43.5% | [10] 61.8%

CN1CCN(C(=S)SCCCCOc2cc(=O)oc3ccccc23)CC1
inactive: [1] 80.9% | [2] 67.1% | [3] 102% | [4] 79.6% | [5] 93.5% | [6] 67.5% | [7] 63.6% | [8] 84.5% | [9] 96.9% | [10] 86.4%

CSc1nc(C)c([N+](=O)[O-])c(N)n1
inactive: [1] 101% | [2] 102% | [3] 93.7% | [4] 104% | [5] 104% | [6] 89.3% | [7] 77.2% | [8] 76.2% | [9] 103% | [10] 110%

Cc1ccc(-c2nc(SCc3nc4cc(Cl)c(Cl)cc4[nH]3)[nH]c(=O)c2C#N)cc1
inactive: [1] 99.2% | [2] 103% | [3] 101% | [4] 91.9% | [5] 112% | [6] 104% | [7] 89.1% | [8] 93.1% | [9] 94.5% | [10] 107%

Cc1ccc2c(-c3nnc(N)s3)cc(=O)oc2c1C
inactive: [1] 95.5% | [2] 97.5% | [3] 98.5% | [4] 101% | [5] 102% | [6] 106% | [7] 102% | [8] 104% | [9] 92.4% | [10] 119%

O=C1/C(=C2\SC(=S)N(C3CC3)C2=O)SC(=S)N1C1CC1
inactive: [1] 96.7% | [2] 95.5% | [3] 95.6% | [4] 99.3% | [5] 103% | [6] 98.9% | [7] 91.9% | [8] 98.1% | [9] 98.6% | [10] 117%

CCN(CC)CCN1C(=O)c2c(c(C)c3c(oc4ccc(O)cc43)c2C)C1=O
active: [5] -45.6% | [9] -36.2%
inactive: [1] 47.3% | [2] 70% | [3] 33.2% | [4] 80.7% | [6] 91.7% | [7] 68.2% | [8] 20.6% | [10] 83.2%

CCOC(=O)C#Cc1c(C(=O)OCC)nnn1Cc1ccc(C(F)(F)F)cc1
active: [7] -15.1%
inactive: [1] 97.9% | [2] 71.9% | [3] 93.4% | [4] 103% | [5] 95.8% | [6] 65.5% | [8] 95.8% | [9] 43.6% | [10] 17.2%

N#C/C(=C\c1cn(Cc2ccccc2)c2ccccc12)C(=O)Nc1ncc(Cc2ccccc2Cl)s1
inactive: [3] 36.1% | [4] 12.5% | [7] 30.3%
active: [1] -29.3% | [2] -33.6% | [5] -44.2% | [6] -6.07% | [8] 8.73% | [9] 6.01% | [10] -2.97%

NC(=O)c1cccc([C@@H]2O[C@H](CO)[C@@H](O)[C@H]2O)c1
inactive: [1] 63.7% | [2] 73.1% | [3] 87% | [4] 47.7% | [5] 103% | [6] 52.4% | [7] 42.2% | [8] 71.6% | [9] 12.9% | [10] 40.5%

O=c1nc(-c2ccccc2)c2cc(-c3ccc(C(F)(F)F)nc3)ccc2[nH]1
inactive: [1] 89.5% | [2] 100% | [3] 92.9% | [4] 106% | [5] 106% | [6] 105% | [7] 85.3% | [8] 111% | [9] 100% | [10] 105%

COc1ccc(C[n+]2c3ccccc3n3c4ccc(N)cc4ccc32)c(OC)c1OC
inactive: [1] 48.9% | [2] 61.4% | [3] 102% | [4] 52.9% | [5] 73.6% | [7] 11% | [8] 63% | [9] 75.9% | [10] 15.5%
active: [6] -0.227%

CC1(C)[C@@H](O[C@@H]2OC[C@@H](O[C@@H]3O[C@H](CO)[C@@H](O)[C@H](O)[C@H]3O[C@@H]3OC[C@@H](O)[C@H](O)[C@H]3O)[C@H](O)[C@H]2O[C@@H]2O[C@H](CO)[C@@H](O)[C@H](O)[C@H]2O)CC[C@]2(C)[C@H]3CC[C@]45OC[C@@]6(CC[C@](C)(C=O)C[C@H]64)[C@H](O)C[C@@]5(C)[C@]3(C)CC[C@@H]12
active: [1] -55.1% | [2] -65.2% | [3] -86.9% | [4] -82.9% | [5] -63% | [6] -63.7% | [7] -89.7% | [8] -73.6% | [9] -75% | [10] -93.9%

COc1ccc(C(=O)N2c3ccccc3Sc3ccccc32)c(C(F)(F)F)c1
active: [5] 9.51% | [7] 2% | [10] -13.9%
inactive: [1] 24.4% | [2] 13.1% | [3] 53.4% | [4] 42.8% | [6] 15% | [8] 25.3% | [9] 38.8%

CCN1CCN(c2cc(C)nc(N(CCNc3ccnc4cc(Cl)ccc34)Cc3ccc4c(c3)OCO4)n2)CC1
inactive: [1] 13.6% | [2] 47.7% | [3] 28.3% | [6] 44.6%
active: [4] -14.3% | [5] 8.38% | [7] -81.7% | [8] 2.91% | [9] -76.8% | [10] -89.5%

O=C(/C=C/c1cccc(Cl)c1Cl)Nc1ncc(Cc2ccccc2Cl)s1
inactive: [1] 79.2% | [2] 67.7% | [3] 78.5% | [4] 42.4% | [5] 33.9% | [6] 61.6% | [7] 17.5% | [8] 58.2% | [9] 68.7% | [10] 45.4%
